High-throughput results (PubChem BioAssay)
Hits are enriched below; roughly 5.7% of the tested compounds scored in any of these assays.
PI5P4K alpha inh – inhibitors of human PI5P4K alpha; max response, %; hit rate 1.2% among 330,000; PI5P4Kalpha enzyme, ADP-Glo luminescence, 60 min; hits give low values; active = max response of -50% or lower; inconclusive = between -30% and -50%; inactive = -30% or higher; note: value at the top dose of about 77 µM
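Controls without substrate or without enzyme flank wells where PI5P4Kalpha converts substrate using 5 microM ATP (final). Incubation lasts 60 minutes at room temperature; ADP formed is read by ADP-Glo luminescence.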
L3MBTL1 inh – inhibitors of human L3MBTL1; Q9Y468; AlphaScreen L3MBTL1–H3K9me1 peptide binding; Potency, µM (series often up to 57.1 µM), actives largely listed as inhibitors; hit rate 0.66% among 230,000; note: nearly all actives have a fitted effect of over 60% in size
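Read-out is AlphaScreen signal from streptavidin donor and nickel chelate acceptor beads (10 ug/mL final each) bridging L3MBTL1 (50 nM) and biotinylated K9-monomethylated H3(1-15) peptide (75 nM), after 30 min compound exposure at room temperature.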
JMJD2A Tudor – JMJD2A Tudor domain (human) inhibition. AID 504339. Potency, µM (titrated, usually from 114 µM), actives largely listed as inhibitors. hit rate 4.4% among 390,000. AlphaScreen JMJD2A-Tudor / H3K4me3 peptide binding; note: nearly all actives have a fitted effect of over 50% in size
KDM4E inh – inhibitors of human JMJD2E histone demethylase; B2RXH2; hit rate 1.6% among 230,000; Potency, µM (series often up to 57.1 µM), usual class: inhibitors; JMJD2E catalytic domain, FDH-coupled NADH fluorescence (FDH is formaldehyde dehydrogenase); AID 2147; active = well fitted inhibition curve with a large enough effect, not every such curve was filed as active; inconclusive = small, poorly fitted or top-dose-only effect, or another doubt; inactive = no such curve, though single readings can be large or run the other way; note: nearly all actives have a fitted effect of over 50% in size
BAZ2B inh – blocks human BAZ2B; Q9UIF8; Potency, µM (titrated, usually from 114 µM), most hits filed as inhibitors; hit rate 4.4% among 360,000; AlphaScreen BAZ2B-H3K14Ac peptide displacement; AID 504333; note: nearly all actives have a fitted effect of over 60% in size
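BAZ2B 50 nM plus b-H3(5-23)K14Ac 50 nM, PBS pH 7.4/0.01% Tween-20, 30 min RT; compound added (max 110 uM), 30 min RT; streptavidin donor/Ni-chelate acceptor beads 10 ug/mL final, 20 min dark; AlphaScreen read.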
HP1b binding inh – inhibitors of HP1-beta chromodomain binding to methylated histone tails | P83916 | AlphaScreen HP1-beta / biotin-H3K9me3 peptide binding | Potency, µM (titrated, usually from 114 µM), hits mostly inhibitors | hit rate 0.56% among 390,000; note: nearly all actives have a fitted effect of over 70% in size
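HP1-beta protein (50 nM final) preincubated 30 min at room temperature with biotinylated H3(1-18)K9me3 peptide (50 nM) in PBS pH 7.4, 0.01% Tween-20, then compound added for 30 min. AlphaScreen streptavidin donor/nickel chelate acceptor beads (10 ug/mL final), 30 min dark, luminescence read.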
Large screens that a line does not name were inactive. Unless noted, calls come from the whole dose curve; as a rule, active = well fitted inhibition curve with a large enough effect; inconclusive = small, poorly fitted or top-dose-only effect; inactive = no such curve, though single readings can be large or run the other way.

CNC(C)[C@H](O)c1ccccc1 (stereo partly specified)	none (no result: PI5P4K alpha inh, L3MBTL1 inh, JMJD2A Tudor, BAZ2B inh, HP1b binding inh)
CCCCSP(=O)(SCCCC)SCCCC	none (no result: PI5P4K alpha inh, L3MBTL1 inh, JMJD2A Tudor, BAZ2B inh, HP1b binding inh)
CC1CN=C(Nc2ccc(N(C)C)cc2)S1 (stereo unspecified)	JMJD2A Tudor 40µM, BAZ2B inh inconclusive (no result: PI5P4K alpha inh)
CC(=O)Nc1ccc(OC(=O)N(C)C)cc1	none (no result: PI5P4K alpha inh)
CC[C@]1(O)CC(O[C@@H]2CC(N(C)C)C(O)C(C)O2)c2c(cc3c(c2O)C(=O)c2c(O)cccc2C3=O)C1C(=O)OC (stereo partly specified)	none (no result: PI5P4K alpha inh, L3MBTL1 inh, JMJD2A Tudor, BAZ2B inh, HP1b binding inh)
COc1cc2c3c(c1OC)Oc1ccc(cc1)C[C@H]1c4c(cc(OC)c(OC)c4Oc4ccc(cc4)C[C@@H]3N(C)CC2)CCN1C	PI5P4K alpha inh -92, JMJD2A Tudor inconclusive (no result: KDM4E inh, BAZ2B inh)
COc1cc2c3cc1Oc1c(OC)c(OC)cc4c1[C@H](Cc1ccc(cc1)Oc1cc(ccc1O)C[C@H]3N(C)CC2)N(C)CC4	JMJD2A Tudor inconclusive (no result: KDM4E inh, BAZ2B inh)
Cc1ccc(-n2c(/C=C\c3ccc(F)c(F)c3)nc3ccccc3c2=O)c(C)c1	none (no result: PI5P4K alpha inh, L3MBTL1 inh, KDM4E inh)
CC[C@@]1(O)CC(O)c2c(cc3c(c2O)C(=O)c2c(O)ccc(O)c2C3=O)C1C(=O)OC (stereo partly specified)	KDM4E inh 13µM (no result: PI5P4K alpha inh, L3MBTL1 inh, JMJD2A Tudor, BAZ2B inh, HP1b binding inh)
O=C1NC(=O)N(CCC2=CCCCC2)C(=O)/C1=C/c1cccs1	PI5P4K alpha inh -63, JMJD2A Tudor inconclusive, BAZ2B inh inconclusive
CN(C)c1ccc(C=C2C=CC=C2)cc1	JMJD2A Tudor 18µM, HP1b binding inh 22µM (no result: L3MBTL1 inh, KDM4E inh, BAZ2B inh)
COC1=C[C@H]2C3=C([C@H]2C1=O)[C@H](NC(C)=O)CCc1cc(OC)c(OC)c(OC)c13	none (no result: PI5P4K alpha inh, L3MBTL1 inh, JMJD2A Tudor, BAZ2B inh, HP1b binding inh)
CCCCCCNC(=O)N[C@H](Cc1ccc(O)cc1)C(=O)NCCC[C@H]1CN2C(=NC[C@H]2CCC)N1CC1CCC1	KDM4E inh inconclusive, BAZ2B inh 79µM (no result: PI5P4K alpha inh, L3MBTL1 inh, JMJD2A Tudor, HP1b binding inh)
CCN(CC)c1ccc(/C=C2/C(=O)NC(=O)N(CC3CCCO3)C2=O)cc1 (stereo unspecified)	L3MBTL1 inh inconclusive, BAZ2B inh inconclusive
O=C1NC(=S)NC(=O)C1=Cc1cccc2cc3ccccc3cc12	PI5P4K alpha inh -70, BAZ2B inh 32µM
CC1CN=C(Nc2ccccc2)S1 (stereo unspecified)	none (no result: PI5P4K alpha inh)
O=C1NC(=S)SC1=Cc1ccc(N(CCCl)CCCl)cc1	PI5P4K alpha inh -72, JMJD2A Tudor 32µM, HP1b binding inh inconclusive (no result: L3MBTL1 inh, KDM4E inh, BAZ2B inh)
Cc1ccc(-n2nc3c(=O)n(CC(=O)Nc4ccccc4F)nc(C)c3c2C)c(C)c1	none (no result: PI5P4K alpha inh, L3MBTL1 inh, KDM4E inh)
Clc1ccccc1CNc1nc2ccccc2n2cnnc12	KDM4E inh inconclusive
Nc1c(C(=O)Nc2ccc(Br)cc2F)sc2nc3c(cc12)N1CCC3CC1	JMJD2A Tudor inconclusive (no result: PI5P4K alpha inh, L3MBTL1 inh, KDM4E inh)
COc1ccc(CN2Cc3cnnn3-c3ccccc3C2C#N)cc1 (stereo unspecified)	none (no result: L3MBTL1 inh, KDM4E inh, BAZ2B inh)
c1ccc2sc(C3(N4CCCCC4)CCCCC3)cc2c1	none (no result: PI5P4K alpha inh, L3MBTL1 inh, JMJD2A Tudor, BAZ2B inh, HP1b binding inh)
O=C1NC(=S)NC(=O)C1=Cc1ccc(OCc2ccccc2)cc1	PI5P4K alpha inh -82, JMJD2A Tudor 79µM (no result: L3MBTL1 inh, KDM4E inh, BAZ2B inh)
COc1cc2c3cc1Oc1cc(ccc1O)C[C@@H]1c4c(cc(OC)c(O)c4Oc4ccc(cc4)C[C@H]3N(C)CC2)CCN1C	JMJD2A Tudor inconclusive, BAZ2B inh 45µM
COc1ccc2cc1Oc1ccc(cc1)C[C@H]1c3cc(c(OC)cc3CCN1C)Oc1c(OC)c(OC)cc3c1[C@H](C2)N(C)CC3	JMJD2A Tudor 50µM (no result: L3MBTL1 inh)
COC[C@H]1OC(=O)c2coc3c2[C@@]1(C)C1=C(C3=O)[C@H]2CCC(=O)[C@@]2(C)C[C@H]1OC(C)=O	KDM4E inh 11µM (no result: PI5P4K alpha inh, L3MBTL1 inh, JMJD2A Tudor, BAZ2B inh, HP1b binding inh)
CN(C)CCOc1ccc(/C(=C(/CCCl)c2ccccc2)c2ccccc2)cc1	JMJD2A Tudor 25µM (no result: L3MBTL1 inh, KDM4E inh, BAZ2B inh)
CC(=O)O.CC(=O)O.[Cd]	KDM4E inh 20µM (no result: PI5P4K alpha inh, L3MBTL1 inh, JMJD2A Tudor, BAZ2B inh, HP1b binding inh)
CCn1c(N)c(C(=O)NC)sc1=S	PI5P4K alpha inh -59, JMJD2A Tudor 56µM, KDM4E inh inconclusive, BAZ2B inh inconclusive (no result: L3MBTL1 inh)
NC(=O)CN1CC(O)CC1=O (stereo unspecified)	none (no result: PI5P4K alpha inh, L3MBTL1 inh, JMJD2A Tudor, BAZ2B inh, HP1b binding inh)
